The values that follow come from PubChem BioAssay (NCI).

Compounds without any hit were thinned out: in the full panel of roughly 83,000, 20% have a hit.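 Interpretation: 100, growth as untreated; towards 0, rising growth inhibition; 0, no net growth; 0 to -100, cell death. Compounds scoring below 10 were considered active.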 A number with no mark means an inactive call. Activity calls are given as the source filed them.

The subject of this experiment is NCI-H460 lung. Put plainly: NCI-60 one-dose screen, 48 h (100 = growth as untreated, 0 = no growth, -100 = all killed). To be noted: 10 µM unless noted. The procedure: Growth inhibition of the NCI-H460 human Non-Small Cell Lung tumor cell line is measured as a screen for anti-cancer activity. Cells are grown in 96 well plates and exposed to the test compound for 48 hours. Compounds are tested at a single concentration, which is 10^-5 M for most compounds. The reported endpoint is percent growth (GI% or GIPRCNT), where numbers from 0 - 100% represent growth inhibition, and numbers from -100% - 0 represent cell death. For example, a value of 40 represents 60% growth inhibition. A value of 0 means no net growth occurred over the course of the experiment. A value of -40 indicates 40% of cells at the beginning of the experiment died by the end of the experiment. A value of -100 means all cells are dead at the end of the experiment.
NCI-60 Human Tumor Cell Lines Screen was performed using the standard one-dose NCI protocol, which is described in more detail at https://dtp.cancer.gov/discovery_development/nci-60/default.htm.
Compounds with GIPRCNT values below 10 were considered active. Activity score was based on GIPRCNT using the following formula: […]
Score is 0 for GIPRCNT values of 100 or above, 50 for GIPRCNT values of 0, and 100 for GIPRCNT values of -100.
Consider `COc1ccc2[nH]cc(-c3cc(N)n4nc(-c5cn(C)c6ccccc56)cc4n3)c2c1`, for which the growth is -1.01% (active). The same measure for `COc1ccc(C(=O)/C=C/c2ccc(Cl)c(Cl)c2)cc1S(N)(=O)=O`: 7.22% (active). The value for `CC(C)CSc1nc(NCCc2c[nH]c3ccccc23)c(C#N)c(-c2ccc(F)cc2)n1` was 11.6%. The value for `O=C(Cn1c2c(sc1=O)[C@H]1[C@@H](O)[C@@H](O)[C@H](O)[C@@H]1CS2)N1CCOCC1` was 106%; that for `N/C(=N\c1nc2ccccc2s1)NC(=O)Nc1c(Cl)cccc1Cl` was 17.8%; that for `Brc1ccc(-c2n(Cc3ccc4ccccc4c3)c(-c3ccccc3)c(-c3ccccc3)[n+]2Cc2ccc3ccccc3c2)cc1` was -81.3% (active). Regarding `C#CCOc1ccc(/C=N/Nc2nc(-c3ccc(Cl)cc3)cs2)cc1OC`, the growth was 68%.

Take `Cc1cccc(-c2nc(Nc3ccc(C)c(S(N)(=O)=O)c3)c3ccccc3n2)c1`: the growth was 19%. The value for `Cc1ccc(C(=O)CSc2nc3ccc(C)cc3c(=O)n2-c2ccc(F)cc2)cc1` was 32.7%. The value for `CCCCSc1nc(NCCc2c[nH]c3ccccc23)c(C#N)c(-c2ccc(OC)cc2)n1` was 33.4%; that for `O=C(Cn1c(/C=C/c2cccc([N+](=O)[O-])c2)nc2ccccc2c1=O)Nc1ccccc1` was 67.2%; that for `Cc1ccc([C@H]2C(C(=O)c3ccc(Cl)cc3)C3(N[C@@H]2c2ccccc2)C(=O)Nc2ccc(Cl)cc23)cc1` (stereo not given in full) was 39.7%. As to `CCN(CC)c1ccnc(CNCCSC(c2ccccc2)(c2ccccc2)c2ccc(C)cc2)c1`, the growth was -79.6% (active). The same measure for `O=C(N/N=C/c1ccc(-c2ccc(O)cc2)s1)c1[nH]c2ccc(Br)cc2c1-c1ccccc1`: -18.3% (active); for `O=C(c1ccccc1)c1ccc2nc(-c3ccc(F)cc3)[nH]c2c1`: 51.4%. `O=C(CSc1nc2ccccc2c(=O)[nH]1)NCCN1CCCCC1`: the growth was 104%. The value for `C#CCOc1ccc(/C=N/Nc2nc(-c3ccc(F)cc3)cs2)cc1OC` was 77.4%; that for `CCCCCCCS(=O)(=O)N1CCCC(C(=O)Nc2nc3ccc(NC(=O)c4ccc(F)c(OC)c4F)cc3s2)C1` (stereo not given) was 69.7%; that for `COC(OC)C1=C(C)OC(N)=C(C#N)C12C(=O)Nc1ccccc12` (stereo not given) was 97.2%. The same measure for `Cc1cc2nc3c([nH]c2cc1C)c1ccc(=O)cc1n3CCN(C)C`: 2.91% (active). `COC(=O)/C=C/c1cccc2c1C(=O)NC(C)(c1cc3ccccc3oc1=O)N2` (stereo not given): the growth is 44.5%. The value for `CCCCCCCCc1ccc(S(=O)(=O)Nc2ccc(CC)cc2C(=O)O)cc1` was 96.7%; that for `Cc1cc(=O)oc2cc(OCCOc3ccc(/C=C/C(=O)Nc4ccccc4N)cc3)ccc12` was 19.5%.

Regarding `N/C(=N\c1nc2ccccc2s1)NC(=O)Nc1ccccc1Br`, the growth is -26.1% (active). The same measure for `COc1cc(/C=C/C(=O)c2nnn(-c3ccc(Cl)cc3)c2C)cc(OC)c1OC`: 14.2%; for `CCOc1ccc(C(=O)NC(=S)Nc2ccc(S(N)(=O)=O)cc2)cc1`: 102% [100 µM]; for `CCCCCCCCc1ccc(C(=O)Nc2cccc(P(=O)(O)O)c2)cc1`: 107%. Turning to `COC(=O)C[C@](O)(CCCC(C)(C)O)C(=O)O[C@H]1C(OC)=C[C@@]23CCCN2CCc2cc4c(cc2[C@@H]13)OCO4`, the growth is -3.74% (active). The value for `CC(=O)N1CCN(Cc2ccc3c(NNC(=O)c4cnccn4)nc4cc(F)ccc4n23)CC1` was 9.64% (active). Take `COc1cc2nc(SCc3ccccc3)n(-c3ccc(Cl)cc3)c(=O)c2cc1OC`: the growth is -47.6% (active). Regarding `CCOC(=O)/C=C/c1cccc2c1C(=O)NC(C)(c1cc3cc(Br)ccc3oc1=O)N2` (stereo not given), the growth was 46.1%. The same measure for `CCCSc1nc(NCCc2c[nH]c3ccccc23)c(C#N)c(-c2ccc(F)cc2)n1`: 14.1%; for `COc1cccc(/C=C/c2nc3ccccc3c(=O)n2CC(=O)Nc2ccc(Cl)cc2)c1`: 47.4%; for `COc1ccc(NC(=O)[C@H](C)N)cc1C(=O)Nc1cccc(C2CC(=O)c3c(cc(OC)c(OC)c3OC)O2)c1` (stereo not given in full): 96.9%.

`CC(C)Sc1nc(NCCc2c[nH]c3ccccc23)c(C#N)c(-c2ccccc2)n1`: the growth is 6.33% (active). Turning to `CC1(C)CC[C@]2(C(=O)Nc3ccc(F)cc3)CC[C@]3(C)C(=CCC4[C@@]5(C)C[C@@H](O)[C@H](O)[C@@](C)(CO)C5CC[C@]43C)C2C1` (stereo not given in full), the growth was 30.8%.

In the case of `O=C(c1ccc(OCCN2CCOCC2)cc1)C1[C@H](c2ccc(Cl)cc2)[C@@H](c2ccccc2)NC12C(=O)Nc1ccc(Br)cc12` (stereo not given in full), the growth was 6.73% (active). The value for `Cn1cc(-c2cc3nc(-c4cn(C)c5ncccc45)cc(N)n3n2)c2cc(Cl)ccc21` was -70% (active). The same measure for `Nc1nc(-c2ccccc2)c(N=Nc2ccc(Cl)cc2[N+](=O)[O-])s1`: 105%; for `COc1cc(/C=C/C(=O)c2ccccc2)ccc1Oc1nc(Nc2ccc(F)cc2)nc(N(C)C)n1`: 18.1%.
